Experimental data reported in ChEMBL document CHEMBL2218924, “A broad activity screen in support of a chemogenomic map for kinase signalling research and drug discovery” (Biochem J, 2013).

These compounds were tested against T1, Serine/threonine-protein kinase Sgk2 (Homo sapiens) (UniProt Q9HBY8). Conditions: at 10 µM.
T1 sequence (whole entry): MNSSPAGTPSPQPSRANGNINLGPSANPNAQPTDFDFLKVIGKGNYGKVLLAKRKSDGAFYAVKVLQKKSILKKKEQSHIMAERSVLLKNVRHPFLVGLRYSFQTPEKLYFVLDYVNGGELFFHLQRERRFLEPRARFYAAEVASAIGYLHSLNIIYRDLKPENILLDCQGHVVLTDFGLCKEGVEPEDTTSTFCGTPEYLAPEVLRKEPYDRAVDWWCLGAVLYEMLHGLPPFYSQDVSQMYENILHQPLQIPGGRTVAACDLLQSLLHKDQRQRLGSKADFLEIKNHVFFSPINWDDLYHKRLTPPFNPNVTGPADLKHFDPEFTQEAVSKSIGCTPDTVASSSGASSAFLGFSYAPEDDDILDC

| Compound | residual activity [%] |
| --- | --- |
| CCOC(=O)c1c(C)[nH]c(/C=C2\C(=O)Nc3ccccc32)c1C | 76 |
| NC(=O)c1ccc(-c2nc(-c3ccc4c(c3)OCCO4)c(-c3ccccn3)[nH]2)cc1 | 89 |
| O=C(Nc1ccc(Cl)cc1)c1ccccc1NCc1ccncc1 | 72 |
| O=C1Nc2ccccc2/C1=C\c1c(Cl)[nH]c2ccccc12 | 77 |
| O=C(O)/C=C/c1cc(Br)c(Br)c(Br)c1Br | 41 |
| COc1ccc(-c2cnc3c(-c4ccsc4)cnn3c2)cc1 | 83 |
| Oc1cccc(-c2nc(N3CCOCC3)c3oc4ncccc4c3n2)c1 | 66 |
| NC(=O)c1cccc(-c2cc(Nc3ccc(OC(F)(F)F)cc3)ncn2)c1 | 92 |
| COc1cc2ncnc(Nc3cccc(Cl)c3)c2cc1OC | 70 |
| Nc1ncnc2c1cnn2-c1ccccc1 | 68 |
| CC(C)(C)c1nc2c3ccc(F)cc3c3c(=O)[nH]ccc3c2[nH]1 | 55 |
| O=C1Cc2c([nH]c3ccc([N+](=O)[O-])cc23)-c2ccccc2N1 | 68 |
| O=C(c1ccccc1)c1ccc(N2CCOCC2)cc1O | 68 |
| O=C1Cc2c([nH]c3ccc(Br)cc23)-c2ccccc2N1 | 74 |
| CCCCc1c(-c2ccc(O)cc2)[nH]c2nccnc12 | 90 |
| CC(C)[C@H](CO)Nc1nc(Nc2cc(N)cc(Cl)c2)c2ncn(C(C)C)c2n1 | 51 |
| O=S(=O)(c1cccc2cnccc12)N1CCCNCC1 | 67 |
| NCCNc1ncc(C(N)=O)c(Nc2cccc(C(F)(F)F)c2)n1 | 78 |
| O=C(Nc1nc2ccccc2n1CCN1CCOCC1)c1cccc([N+](=O)[O-])c1 | 75 |
| N#C/C(=C\c1ccc(O)c(O)c1)C(=O)NCc1ccccc1 | 17 |
| N#Cc1c(NC(=O)c2cccc3ccccc23)sc2c1CCCC2 | 90 |
